Assay results taken from the supplement of paper PMC11732987, “Enantioselective OTUD7B fragment discovery through chemoproteomics screening and high-throughput optimisation” (Communications Chemistry, 2025).

Columns and labels:
Test in all cases: log2 ratio of Biotin-Ahx-Ub-VS probe labelling (fragment/DMSO); higher = less target engagement (more negative = stronger competition), active = hit call of the paper (q ≤ 0.05, log2 ratio ≤ -1)
Details in all cases: compound concentration: 200 uM; treatment time: 3 h
ALG13 = molecular target: T1, ALG13 (UniProt Q9NP73)
T1 sequence (whole entry): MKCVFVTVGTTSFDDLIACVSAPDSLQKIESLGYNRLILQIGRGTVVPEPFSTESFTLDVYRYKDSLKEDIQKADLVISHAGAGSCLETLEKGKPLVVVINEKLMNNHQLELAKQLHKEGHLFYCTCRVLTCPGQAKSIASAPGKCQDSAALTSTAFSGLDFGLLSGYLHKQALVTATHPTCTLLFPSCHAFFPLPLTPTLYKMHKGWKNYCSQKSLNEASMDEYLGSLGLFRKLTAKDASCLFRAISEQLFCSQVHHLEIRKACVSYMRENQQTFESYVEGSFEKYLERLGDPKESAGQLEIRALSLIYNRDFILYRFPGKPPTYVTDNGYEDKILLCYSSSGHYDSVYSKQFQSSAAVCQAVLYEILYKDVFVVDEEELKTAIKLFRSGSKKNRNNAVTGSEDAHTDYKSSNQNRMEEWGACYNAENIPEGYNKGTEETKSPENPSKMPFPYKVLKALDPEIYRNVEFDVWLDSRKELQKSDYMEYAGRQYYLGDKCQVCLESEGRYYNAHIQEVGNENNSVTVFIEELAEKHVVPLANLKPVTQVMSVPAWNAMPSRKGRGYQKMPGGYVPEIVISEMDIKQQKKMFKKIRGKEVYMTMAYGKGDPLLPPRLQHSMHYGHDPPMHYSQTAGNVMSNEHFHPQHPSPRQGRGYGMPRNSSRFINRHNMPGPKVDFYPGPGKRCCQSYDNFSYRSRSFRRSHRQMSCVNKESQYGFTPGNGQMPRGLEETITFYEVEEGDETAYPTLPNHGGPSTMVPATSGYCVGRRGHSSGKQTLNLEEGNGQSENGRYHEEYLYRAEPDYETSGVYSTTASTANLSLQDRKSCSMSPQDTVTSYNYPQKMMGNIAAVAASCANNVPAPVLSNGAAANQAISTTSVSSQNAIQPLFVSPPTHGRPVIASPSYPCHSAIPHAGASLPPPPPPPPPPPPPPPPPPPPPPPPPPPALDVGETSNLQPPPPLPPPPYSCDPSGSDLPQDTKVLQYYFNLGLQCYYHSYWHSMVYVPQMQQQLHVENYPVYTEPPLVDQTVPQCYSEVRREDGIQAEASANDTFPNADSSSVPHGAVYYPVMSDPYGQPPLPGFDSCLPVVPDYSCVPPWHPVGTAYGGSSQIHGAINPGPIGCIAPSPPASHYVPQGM
In short: (§1)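 HEK293T lysate, 495 µg per sample in Tris/CHAPS/IGEPAL buffer with protease inhibitors, was treated in triplicate with fragment at 200 µM or vehicle for 3 h and then with Biotin-Ahx-Ub-VS at 0.5 µM final for 1 h. Labelled DUBs were NeutrAvidin-enriched, digested with LysC and trypsin, and run by diaPASEF LC-MS/MS. Spectronaut label-free quantities were global-median-normalised, and values are average log2 fragment/vehicle ratios by unpaired t-test on proteins with ≥2 unique peptides.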

ATXN3 = ATXN3 (UniProt P54252)
In short: as §1

BAP1 = molecular target: T2, BAP1 (UniProt Q92560)
T2 sequence (whole entry): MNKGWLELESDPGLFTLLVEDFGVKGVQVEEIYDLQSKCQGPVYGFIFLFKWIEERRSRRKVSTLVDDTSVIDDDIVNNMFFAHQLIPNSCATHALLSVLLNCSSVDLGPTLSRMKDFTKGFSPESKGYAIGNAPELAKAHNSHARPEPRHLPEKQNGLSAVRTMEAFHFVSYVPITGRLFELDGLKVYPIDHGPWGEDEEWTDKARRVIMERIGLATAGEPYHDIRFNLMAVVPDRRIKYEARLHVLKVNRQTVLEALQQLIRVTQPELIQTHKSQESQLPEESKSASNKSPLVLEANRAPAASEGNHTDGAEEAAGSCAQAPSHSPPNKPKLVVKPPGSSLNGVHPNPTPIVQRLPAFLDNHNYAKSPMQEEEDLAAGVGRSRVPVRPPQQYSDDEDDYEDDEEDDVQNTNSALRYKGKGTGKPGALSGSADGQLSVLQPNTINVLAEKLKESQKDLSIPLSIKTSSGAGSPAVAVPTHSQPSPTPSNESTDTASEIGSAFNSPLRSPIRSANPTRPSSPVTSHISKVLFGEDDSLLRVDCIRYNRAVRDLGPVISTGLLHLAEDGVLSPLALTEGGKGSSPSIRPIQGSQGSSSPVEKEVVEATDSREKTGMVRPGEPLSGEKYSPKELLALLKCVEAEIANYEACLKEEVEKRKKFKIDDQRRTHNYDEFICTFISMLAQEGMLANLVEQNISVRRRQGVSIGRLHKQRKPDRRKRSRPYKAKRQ
In short: as §1

EIF3F = EIF3F (UniProt O00303)
In short: as §1

EIF3H = EIF3H (UniProt O15372)
In short: as §1

FAM105A = molecular target: T3, FAM105A (UniProt Q9NUU6)
T3 sequence (whole entry): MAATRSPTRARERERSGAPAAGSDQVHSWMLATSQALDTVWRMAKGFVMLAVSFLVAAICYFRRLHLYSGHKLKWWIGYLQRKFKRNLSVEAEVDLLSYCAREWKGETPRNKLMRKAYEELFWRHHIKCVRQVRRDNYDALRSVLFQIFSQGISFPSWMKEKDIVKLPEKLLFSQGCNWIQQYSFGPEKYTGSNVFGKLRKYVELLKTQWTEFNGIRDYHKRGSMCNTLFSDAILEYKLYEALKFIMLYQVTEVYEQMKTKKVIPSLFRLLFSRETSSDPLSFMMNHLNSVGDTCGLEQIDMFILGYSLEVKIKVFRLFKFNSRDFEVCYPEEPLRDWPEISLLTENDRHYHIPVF
In short: as §1

OTUB1 = OTUB1 (UniProt Q96FW1)
In short: as §1

OTUD4 = molecular target: T4, OTUD4 (UniProt Q01804)
T4 sequence (whole entry): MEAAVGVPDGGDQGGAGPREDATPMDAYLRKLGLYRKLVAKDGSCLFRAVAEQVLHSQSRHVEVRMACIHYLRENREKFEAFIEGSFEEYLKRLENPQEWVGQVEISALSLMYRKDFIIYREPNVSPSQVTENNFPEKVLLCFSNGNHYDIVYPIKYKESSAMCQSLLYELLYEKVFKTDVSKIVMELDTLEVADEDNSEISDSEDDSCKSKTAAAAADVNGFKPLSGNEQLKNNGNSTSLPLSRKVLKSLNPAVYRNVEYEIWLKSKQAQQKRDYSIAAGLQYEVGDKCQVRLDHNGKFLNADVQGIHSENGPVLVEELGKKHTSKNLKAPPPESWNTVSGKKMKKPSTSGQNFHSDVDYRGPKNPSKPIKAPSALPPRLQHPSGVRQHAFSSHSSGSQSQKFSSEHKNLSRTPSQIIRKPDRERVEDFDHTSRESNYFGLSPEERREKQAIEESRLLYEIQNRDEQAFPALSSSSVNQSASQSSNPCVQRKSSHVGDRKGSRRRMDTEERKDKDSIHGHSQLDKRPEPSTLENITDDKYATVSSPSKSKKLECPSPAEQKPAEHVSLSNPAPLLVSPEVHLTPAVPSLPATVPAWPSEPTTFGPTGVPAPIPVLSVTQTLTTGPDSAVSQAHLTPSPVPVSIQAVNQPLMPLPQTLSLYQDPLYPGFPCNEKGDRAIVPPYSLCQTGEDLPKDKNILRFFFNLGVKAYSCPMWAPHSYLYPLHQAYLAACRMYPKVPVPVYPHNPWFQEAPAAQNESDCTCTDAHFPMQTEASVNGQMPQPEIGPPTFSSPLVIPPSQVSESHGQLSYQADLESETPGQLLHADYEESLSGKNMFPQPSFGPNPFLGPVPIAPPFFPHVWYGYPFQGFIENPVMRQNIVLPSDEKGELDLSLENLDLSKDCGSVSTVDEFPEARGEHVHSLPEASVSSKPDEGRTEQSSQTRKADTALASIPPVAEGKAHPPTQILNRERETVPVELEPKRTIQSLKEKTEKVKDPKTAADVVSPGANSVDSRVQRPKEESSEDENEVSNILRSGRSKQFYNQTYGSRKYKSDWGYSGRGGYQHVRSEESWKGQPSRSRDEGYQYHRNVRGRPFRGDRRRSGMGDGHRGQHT
In short: as §1

OTUD5 = molecular target: T5, OTUD5 (UniProt Q96G74)
T5 sequence (whole entry): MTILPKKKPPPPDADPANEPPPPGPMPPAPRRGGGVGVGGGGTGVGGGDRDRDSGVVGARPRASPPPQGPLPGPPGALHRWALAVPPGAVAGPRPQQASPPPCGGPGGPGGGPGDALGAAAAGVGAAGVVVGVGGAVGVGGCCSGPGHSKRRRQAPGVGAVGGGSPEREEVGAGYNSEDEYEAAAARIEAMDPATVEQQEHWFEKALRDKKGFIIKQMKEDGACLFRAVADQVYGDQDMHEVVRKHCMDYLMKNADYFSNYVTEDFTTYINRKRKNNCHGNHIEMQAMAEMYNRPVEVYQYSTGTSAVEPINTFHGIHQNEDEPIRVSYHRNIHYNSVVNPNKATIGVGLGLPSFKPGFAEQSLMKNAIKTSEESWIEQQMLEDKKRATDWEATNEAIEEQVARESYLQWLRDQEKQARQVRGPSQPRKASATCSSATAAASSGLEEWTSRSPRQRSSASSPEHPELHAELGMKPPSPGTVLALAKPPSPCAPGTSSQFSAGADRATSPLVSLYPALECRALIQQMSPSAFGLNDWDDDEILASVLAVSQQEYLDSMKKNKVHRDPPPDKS
In short: as §1

Measured: log2 ratio of Biotin-Ahx-Ub-VS probe labelling

EIF3H, sequence (O15372 whole entry): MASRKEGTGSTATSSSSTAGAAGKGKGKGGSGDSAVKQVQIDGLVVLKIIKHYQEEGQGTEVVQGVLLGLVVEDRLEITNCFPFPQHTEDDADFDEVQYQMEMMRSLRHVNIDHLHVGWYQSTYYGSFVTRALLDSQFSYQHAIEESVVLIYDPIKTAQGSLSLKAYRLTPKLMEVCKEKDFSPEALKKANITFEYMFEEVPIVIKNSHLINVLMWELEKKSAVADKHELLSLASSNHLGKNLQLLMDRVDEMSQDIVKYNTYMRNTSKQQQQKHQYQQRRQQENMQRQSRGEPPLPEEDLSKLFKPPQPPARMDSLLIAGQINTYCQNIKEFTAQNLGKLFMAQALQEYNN
EIF3F, sequence (O00303 whole entry): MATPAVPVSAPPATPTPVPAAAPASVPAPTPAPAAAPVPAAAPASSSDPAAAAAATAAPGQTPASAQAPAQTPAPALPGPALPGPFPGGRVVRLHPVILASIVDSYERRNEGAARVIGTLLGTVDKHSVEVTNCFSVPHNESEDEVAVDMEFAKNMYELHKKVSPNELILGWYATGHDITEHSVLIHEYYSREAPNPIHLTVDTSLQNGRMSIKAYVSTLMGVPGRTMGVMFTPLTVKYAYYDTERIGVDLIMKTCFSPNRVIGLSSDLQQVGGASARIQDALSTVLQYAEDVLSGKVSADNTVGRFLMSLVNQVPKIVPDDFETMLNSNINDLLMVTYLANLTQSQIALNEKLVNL
ATXN3, sequence (P54252 whole entry): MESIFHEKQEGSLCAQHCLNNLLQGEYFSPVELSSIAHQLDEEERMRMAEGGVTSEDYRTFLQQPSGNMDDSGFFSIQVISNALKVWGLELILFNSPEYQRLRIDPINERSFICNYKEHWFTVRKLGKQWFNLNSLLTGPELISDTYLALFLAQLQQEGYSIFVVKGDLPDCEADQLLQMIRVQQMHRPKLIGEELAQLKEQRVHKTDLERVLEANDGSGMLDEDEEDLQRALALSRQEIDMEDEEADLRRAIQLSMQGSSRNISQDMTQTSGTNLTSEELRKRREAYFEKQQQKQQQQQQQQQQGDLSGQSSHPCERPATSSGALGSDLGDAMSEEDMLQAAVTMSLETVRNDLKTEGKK
OTUB1, sequence (Q96FW1 whole entry): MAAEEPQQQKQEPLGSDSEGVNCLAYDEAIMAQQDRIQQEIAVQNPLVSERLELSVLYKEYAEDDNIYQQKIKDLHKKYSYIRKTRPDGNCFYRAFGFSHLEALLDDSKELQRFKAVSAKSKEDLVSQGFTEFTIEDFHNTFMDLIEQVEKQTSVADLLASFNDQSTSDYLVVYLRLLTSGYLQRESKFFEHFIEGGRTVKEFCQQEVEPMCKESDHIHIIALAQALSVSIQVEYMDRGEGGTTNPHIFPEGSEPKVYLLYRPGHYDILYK

O=C(CCl)N1CCOC2(CCC2)CC1
inactive: ALG13 -0.588 | ATXN3 -0.29 | BAP1 -0.305 | EIF3F -0.12 | EIF3H 0.0846 | FAM105A -0.0165 | OTUB1 -0.14 | OTUD4 -0.374 | OTUD5 -0.595
